# PubChem BioAssay AID743287 (Broad Institute, 2014)
# Values joined by “and” are separate entries in the source; they are usually repeats but may differ in a detail not shown here. Equal values may be shown once. Among all 370,000 compounds or so, about 2,300 (0.62%) were called active. The sample holds actives, similar compounds and a random draw of the others, so the mix is not that of the screen.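 Rule for the calls: active = lowest replicate activation of at least 40%, so every replicate reaches that level; inactive = the rest.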
# Experiment: GLuc luminescence reporter in INS-1E cells, primary screen for activators of glucose-dependent secretion of insulin (AID 743287);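 note: 0% = median of neutral control wells and 100% = median of IBMX positive control wells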
# Settings: INS-1E GLuc reporter insulin secretion, 2-3 h, at 16.6 µM, hits give high values
row,SMILES,activation
1,CCOC(=O)C1(Cc2cccc(OC)c2)CCCN(C(=O)CCSC)C1 (stereo not drawn),51.6% (active)
2,O=S(=O)(NCC[C@H]1CC[C@@H](NS(=O)(=O)c2cccc(Cl)c2)[C@@H](CO)O1)c1cccc(F)c1,-5.04% (inactive)
3,C[C@@H]1CN([C@H](C)CO)C(=O)c2cc(NS(=O)(=O)c3ccc(F)cc3)ccc2O[C@@H]1CN(C)S(C)(=O)=O,12.8% (inactive)
4,C[C@@H]1CN([C@@H](C)CO)C(=O)Cc2cc(NC(=O)Cc3ccccc3)ccc2O[C@H]1CN(C)Cc1ccc(C(=O)O)cc1,12.1% (inactive)
5,O=C(COC(=O)c1ncc(Cl)c(Cl)c1Cl)NC1CCS(=O)(=O)C1 (stereo not drawn),53.1% (active)
6,NC(=O)Nc1ccccc1C(=O)NCCc1ccccc1,16.6% (inactive)
7,N#Cc1ccc(-c2ccc([C@@H]3[C@H]4CNC[C@@H]3N4Cc3cc(F)ccc3F)cc2)cc1,137% (active)
8,CC(C)NC(=O)N1CCCCN2[C@H](CO)[C@@H](c3ccc(Br)cc3)[C@H]2C1,1.31% (inactive)
9,O=C(c1ccccc1F)N1CC(=O)N2[C@H](CO)[C@H](c3ccc(-c4cccnc4)cc3)[C@H]2C1,27.6% (inactive)
10,Cc1ccc(COC(=O)CN2C(=O)NC3(CCCC3)C2=O)cc1,6.93% (inactive)
11,COc1ccc(S(=O)(=O)Nc2cccc3c2O[C@@H](CN(C)C(=O)Nc2cccc4ccccc24)[C@H](C)CN([C@@H](C)CO)C3=O)cc1,-8.86% (inactive)
12,COc1ccc(CCNC(=O)CCC(=O)NC2CCCCC2)cc1OC,-1.71% (inactive)
13,COc1ccc(NC(=O)N[C@H]2C=C[C@H](CC(=O)NCc3ccccn3)O[C@H]2CO)cc1,15.4% (inactive)
14,COC(=O)c1ccc(C(=O)Nc2cc(Cl)ccc2Cl)cc1NC(=O)c1ccccc1C,82.6% (active)
15,CN(C)CCCNC(=O)C[C@H]1CC[C@H]2[C@@H](COC[C@H](O)CN2CC2CCCCC2)O1,1.49% (inactive)
16,COc1ccccc1C(=O)NC(=S)NC12CC3CC(CC(C3)C1)C2,41.4% (active)
17,CN(C)C(=O)[C@@H]1[C@@H](CO)[C@@H]2Cn3c(ccc(-c4ccccc4)c3=O)[C@@H]2N1CCC(F)(F)F,21.1% (inactive)
18,COc1ccc(S(=O)(=O)N2CCOCC2)cc1NC(=O)CSc1ncnc2ccccc12,14.3% (inactive)
19,CNC[C@H]1Oc2ccc(NS(=O)(=O)c3ccccc3)cc2CC(=O)N([C@H](C)CO)C[C@@H]1C,3.16% (inactive)
20,COc1cccc(CNC(=O)c2cc3c(c(-c4cccc(-c5ccc(C#N)cc5)c4)n2)[C@@H](CCO)N([S@](=O)C(C)(C)C)C3)c1,11.4% (inactive)
21,CC1CN(Cc2ccco2)C(=S)N(c2ccccc2)C1=O (stereo not drawn),10.7% (inactive)
22,COC(=O)C1=C(C)N(Cc2cccc(C(F)(F)F)c2)C(=NCc2ccccc2)NC1c1ccc(Cl)cc1 (stereo not drawn),160% (active)
23,CC(C)C#Cc1ccc2c(c1)O[C@@H](CN(C)CC1CCOCC1)[C@H](C)CN([C@H](C)CO)S2(=O)=O,-9.43% (inactive)
24,C=CCN(CC=C)S(=O)(=O)c1ccc(C(=O)Nc2sc3c(c2C(N)=O)CCCCC3)cc1,47.2% (active)
25,C[C@H]1CCCCO[C@@H](CN(C)Cc2ccc3c(c2)OCO3)[C@@H](C)CN([C@@H](C)CO)C(=O)c2cc(NS(=O)(=O)c3ccc(F)cc3)ccc2O1,-26% (inactive)
26,Cc1ccc(NC(=O)C2CCN(S(=O)(=O)c3ccc4c(c3)NC(=O)CO4)CC2)cc1C,-23% (inactive)

row,SMILES,activation
1,C[C@H]1CN([C@@H](C)CO)C(=O)c2cc(NC(=O)C3CCCCC3)ccc2O[C@H]1CN(C)S(=O)(=O)c1cn(C)cn1,17.4% (inactive)
2,CC(C)CC#Cc1ccc([C@H]2[C@H]3CN(C(=O)c4cnccn4)CC(=O)N3[C@H]2CO)cc1,54.1% (active)
3,CCCNC(=O)N1CC(=O)N2[C@H](CO)[C@@H](c3ccc(-c4ccc(F)cc4)cc3)[C@H]2C1,-19.7% (inactive)
4,COCCCNC(=O)CCc1nc2cccnc2n1Cc1ccc(OC)cc1,10.4% (inactive)
5,COc1ccc2c3c(n(C)c2c1)[C@H](CO)N(Cc1ccccc1)CC31CCN(C)CC1,15.2% (inactive)
6,C[C@@H]1CN([C@@H](C)CO)C(=O)c2cccc(N(C)C)c2O[C@H]1CN(C)S(=O)(=O)c1cccs1,4.92% (inactive)
7,COCc1ccc(CN2CCC(Oc3ccc(C(=O)NCc4ccccn4)cc3)CC2)o1,2.23% (inactive)
8,O=C(Nc1ccc2c(c1)OCO2)c1sc2cc(Cl)ccc2c1Cl,69.2% (active)
9,COc1ccccc1CNC(=O)C[C@H]1C[C@@H]2c3cc(NC(=O)Nc4ccccc4F)ccc3O[C@@H]2[C@H](CO)O1,13.4% (inactive)
10,CC[C@@H]1CC2=C(C(=O)OC(C)(C)O2)[C@@H](CC)O1,-0.455% (inactive)
11,O=C(Nc1ccc(C(F)(F)F)cc1)N1[C@@H]2CNC[C@H]1C2c1ccc(-c2ccncc2)cc1 (stereo partly drawn),3.37% (inactive) and 12.2% (inactive)
12,CCCc1cc(-c2nc(-c3ccc(C)cc3)cs2)ccn1,90.4% (active)
13,C[C@@H]1CN([C@@H](C)CO)C(=O)c2cccc(NC(=O)Nc3cccc4ccccc34)c2O[C@@H]1CN(C)CC1CC1,21.1% (inactive)
14,CCC(=O)N1CCC2(CC1)CN(Cc1cc(F)ccc1F)[C@@H](CO)c1c2c2ccc(OC)cc2n1C,-0.065% (inactive)
15,CN(C)C(=O)N1CCN(C(=O)[C@@H](Cc2ccccc2)NC(=O)[C@H]2O[C@@H](n3ccc(N)nc3=O)[C@H](O)[C@@H]2O)CC1,13.5% (inactive)
16,COc1ccc(-c2ccccc2C2Cc3nnccc3CN2C(=O)Nc2ccccc2)cc1 (stereo not drawn),60.4% (active)
17,C[C@@H]1CN([C@H](C)CO)C(=O)c2cccc(NC(=O)Nc3ccc4c(c3)OCO4)c2O[C@H]1CN(C)C(=O)Nc1ccc(F)cc1,-11.4% (inactive)
18,COc1ccc(NC(=O)Nc2cccc3c2O[C@H](CN(C)Cc2ccc(Cl)c(Cl)c2)[C@H](C)CN([C@@H](C)CO)C3=O)cc1,-19% (inactive)
19,O=C(NCCS(=O)(=O)NCc1ccc(Cl)cc1)c1ccccc1,18.7% (inactive)
20,C[C@H](CO)N1C[C@H](C)[C@H](CN(C)S(C)(=O)=O)Oc2ncc(C3=CCCC3)cc2C1=O,23.9% (inactive)
21,CC(C)(C)c1ccc(S(=O)(=O)NC(=O)C2(C)CCN2C(=O)CC2CC2)cc1 (stereo not drawn),7.26% (inactive)
22,Cc1c(C(=O)N(C)CCc2cnn(C)c2)oc2c(F)cccc12,44.6% (active)
23,O=C(C[C@H]1CC[C@H]2[C@@H](COC[C@@H](O)CN2S(=O)(=O)c2ccc(Cl)cc2)O1)NCCN1CCCCC1,17.3% (inactive)
24,O=C(COC(=O)/C=C/c1ccc(Cl)cc1)NC1CCS(=O)(=O)C1 (stereo not drawn),14.8% (inactive)
25,C[C@@H]1CCCCO[C@H](CN(C)C(=O)Cc2ccccc2)[C@H](C)CN([C@@H](C)CO)C(=O)c2cc(NS(=O)(=O)c3ccc(F)cc3)ccc2O1,-21.1% (inactive)
26,C[C@@H]1CN([C@@H](C)CO)S(=O)(=O)c2ccc(-c3ccncc3)cc2O[C@@H]1CN(C)C(=O)C1CCC1,7.69% (inactive)

row,SMILES,activation
1,Cc1ccc(F)c(NC(=O)CCOc2ccccc2C)c1,-15% (inactive)
2,O=C(O)c1ccc(-n2nc(-c3ccccc3)c3ccccc3c2=O)cc1,65.3% (active)
3,O=C(O)CCCCCCCCCC[n+]1ccccc1,91.6% (active)
4,O=C(COC(=O)c1ncc(Cl)c(Cl)c1Cl)NNC(=O)c1ccccc1,-6.14% (inactive)
5,COc1cccc(S(=O)(=O)N2[C@@H]3CNC[C@H]2C3c2ccc(-c3cccc(C(=O)N(C)C)c3)cc2)c1 (stereo partly drawn),11.3% (inactive) and 0.645% (inactive)
6,CSc1ccccc1C(=O)NCc1ccccc1,-6.59% (inactive)
7,c1ccc(-c2ccccc2OCCN2CCCCC2)cc1,53.2% (active)
8,C=CCNc1nc(N)c([N+](=O)[O-])c(NC2CCCCC2)n1,20.2% (inactive)
9,CCc1nc2c(OCc3ccccc3)cccn2c1N(C)C(=O)c1ccco1,17.3% (inactive)
10,COc1ccc(CCNC(=O)CCn2c(=O)c3ccccc3n(CC(=O)NCC3CCCO3)c2=O)cc1OC (stereo not drawn),55.9% (active)
11,C[C@@H]1CN([C@H](C)CO)C(=O)Cc2cc(NC(=O)Nc3ccc(C(F)(F)F)cc3)ccc2O[C@@H]1CN(C)S(=O)(=O)c1ccccc1,7.64% (inactive)
12,Cc1ccc(C(C)C)cc1OCCN1CCCC1,12.9% (inactive)
13,COc1ccc(NC(=O)N(C)C[C@H]2Oc3c(NC(=O)Nc4cccc5ccccc45)cccc3C(=O)N([C@H](C)CO)C[C@@H]2C)cc1,-5.46% (inactive)
14,CCOC(=O)c1cc(S(=O)(=O)NCCc2ccc(OC)c(OC)c2)cn1C,13.8% (inactive)
15,C=CCOc1ccc(/C=N/NC(=O)C(C)Sc2ccccn2)cc1OCC (stereo not drawn),26.6% (inactive)
16,CC(=O)Nc1ccc2c(c1)C(=O)N(C)[C@H]1CC[C@H](CC(=O)NCc3ccccc3Cl)O[C@H]1CO2,-3.1% (inactive)
17,COc1ccc(CN(C)Cc2nc3cc(OC)c(OC)cc3c(=O)[nH]2)c(OC)c1,-31.6% (inactive)
18,CCCN(CCC)C(=S)Nc1cc(C(=O)OC)ccc1C(=O)OC,20.1% (inactive)
19,CC(=O)c1cccc(-c2cnc3c(NC=O)cc(-c4ccc(N5CCN(C)CC5)cc4)cn23)c1,9.93% (inactive)
20,COc1cccc(CNC(=O)[C@@H]2[C@@H](CO)[C@@H]3Cn4c(ccc(-c5cccnc5)c4=O)[C@@H]3N2C)c1,-0.31% (inactive)
21,COc1ccc(-c2ccccc2[C@@H]2[C@@H](C#N)N(C(=O)NC3CCCC3)[C@H]2CO)cc1,-19.5% (inactive)
22,CC(=O)N(C)C[C@@H]1Oc2ccc(N)cc2CC(=O)N(C)C[C@H]1C,-4.42% (inactive)
23,C[C@H](CO)N1C[C@H](C)[C@@H](CN(C)C(=O)C2CCCCC2)OCCCC[C@H](C)Oc2ccc(N(C)C)cc2C1=O,-2.98% (inactive)
24,COc1ccc(S(=O)(=O)N(C)CC(=O)Nc2ccc3c(c2)OCCO3)cc1OC,79.4% (active)
25,CN(CCc1cnn(C)c1)Cc1cn(C)nc1-c1ccccc1F,-1.92% (inactive)
26,CCCN(C)C[C@@H]1OCCCC[C@H](C)Oc2ccc(NS(=O)(=O)c3ccc(C)cc3)cc2C(=O)N([C@H](C)CO)C[C@@H]1C,7.05% (inactive)
